In all, about 27,000 compounds went through this assay and about 120 (0.44%) were called active. The sample as a whole holds a higher share of actives than the screen did. Values without a mark were called inactive. Cut-off read from the data, not from the text of the source: active = inhibition above about 20%; inconclusive = no clear call, values can overlap the other calls; inactive = below that.
Molecular target: Serine/threonine-protein kinase 33 (Homo sapiens) (UniProt Q9BYT3)
Assay: STK33 kinase inhibitors, primary screen, biochemical, luminescence, ADP-Glo, MBP substrate (AID 2322)
Conditions: at 12.5 µM, active compounds read high

Chain of Serine/threonine-protein kinase 33 (Homo sapiens) (Q9BYT3 whole entry, looked up): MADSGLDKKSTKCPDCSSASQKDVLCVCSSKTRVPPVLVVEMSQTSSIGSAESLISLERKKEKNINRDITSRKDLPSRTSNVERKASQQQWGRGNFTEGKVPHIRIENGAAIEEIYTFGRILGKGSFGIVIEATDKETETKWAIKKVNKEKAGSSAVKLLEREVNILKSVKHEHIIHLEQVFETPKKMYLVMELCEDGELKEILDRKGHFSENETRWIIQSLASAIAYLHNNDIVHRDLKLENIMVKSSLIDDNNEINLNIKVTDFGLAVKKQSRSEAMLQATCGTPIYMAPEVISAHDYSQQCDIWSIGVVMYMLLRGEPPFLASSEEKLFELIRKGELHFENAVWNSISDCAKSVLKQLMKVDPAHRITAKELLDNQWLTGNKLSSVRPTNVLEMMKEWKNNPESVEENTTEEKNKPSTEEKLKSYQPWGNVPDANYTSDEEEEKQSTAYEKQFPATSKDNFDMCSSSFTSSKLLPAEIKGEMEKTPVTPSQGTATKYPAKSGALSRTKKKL

In order of rising inhibition:
1. C[C@H]1CN([C@@H](C)CO)C(=O)CCCn2cc(nn2)CO[C@@H]1CN(C)S(=O)(=O)c1ccc(-c2ccccc2)cc1  -9.48%
2. CC(C)(C)c1ccc(OCC(=O)NCc2ccccn2)c(Br)c1  -6.11%
3. O=C(NCc1ccccn1)c1ccccc1C(=O)c1ccccc1  -3.58%
4. O=C(CSc1nnc(-c2ccccc2)n1-c1ccc(Cl)cc1)Nc1ccc(Cl)cc1  -3.34%
5. Cc1ccc(N(C(C)C(=O)Nc2ccc(F)c(Cl)c2)S(C)(=O)=O)cc1C (stereo not given)  -3.25%
6. COc1ccc(NC(=O)CSc2nncc3ccccc23)c([N+](=O)[O-])c1  -3.11%
7. COc1ccc(OC)c(NC(=O)Cn2cc(C(=O)C3CC3)c3ccccc32)c1  -2.72%
8. O=C(O)CCCC(=O)Nc1ccc(F)cc1  -2.71%
9. COc1ccc(N(CC(=O)Nc2cc(C)ccc2OC)S(C)(=O)=O)cc1Cl  -2.26%
10. Cc1ccc(N(CC(=O)Nc2ccccc2Sc2ccccc2)S(C)(=O)=O)c(C)c1  -1.72%
11. CN(CC(=O)Nc1ccc(F)cc1)S(=O)(=O)c1ccccc1  -1.62%
12. COc1cc(OC)c(NC(=O)CSc2nnc(-c3ccncc3)n2-c2ccccc2)cc1Cl  -1.55%
13. Cc1nn(CC(=O)NCc2ccccn2)c(C)c1[N+](=O)[O-]  -1.47%
14. NCCCC[C@@H]1NC(=O)[C@@H]2C[C@H](C(=O)NCc3ccc(F)cc3)[C@H](c3ccc(O)cc3)N2C1=O  -1.29%
15. O=C(CN1CCCC1)Nc1sc2c(c1C(=O)Nc1ccccc1)CCCC2  -1.02%
16. C[C@H]1CN([C@@H](C)CO)C(=O)c2cc(NC(=O)Cn3cnnn3)ccc2O[C@H]1CN(C)S(C)(=O)=O  -0.963%
17. CCOc1ccc(NC(=O)CSc2nccc(C)n2)cc1  -0.939%
18. COc1ccc(/C=C/C(=O)O[C@@H]2[C@@H](OC(=O)/C=C/c3ccc(OC)cc3)[C@H](C)O[C@@H](O[C@H]3[C@@H]4C=CO[C@@H](O[C@@H]5O[C@H](CO)[C@@H](O)[C@H](O)[C@H]5O)[C@@H]4[C@@]4(CO)O[C@@H]34)[C@@H]2OC(C)=O)cc1  -0.911%
19. Cc1ccc(-n2c(SCC(=O)Nc3cccc(C)c3C)nc3ccccc3c2=O)cc1  -0.698%
20. COc1ccc(C(C)=O)cc1CSc1nnc(-c2ccc(Br)cc2)n1-c1ccccc1  -0.65%
21. COc1ccc(NC(=O)CN2CCN(S(=O)(=O)c3ccc4ccccc4c3)CC2)cc1  -0.51%
22. COc1ccc(N(C(C)C(=O)Nc2cccc(Br)c2)S(C)(=O)=O)cc1 (stereo not given)  -0.0651%
23. O=C(CSc1nc2ccc(NC(=O)c3ccccc3Cl)cc2s1)Nc1ccc(F)cc1  0.13%
24. O=[N+]([O-])c1ccc(NCCNCc2cccnc2)cc1  0.298%
25. O=C(CSc1nnc(-c2ccccn2)n1-c1ccccc1)Nc1ccc2cn[nH]c2c1  0.339%
26. COc1ccc(NC(=O)O[C@@H](c2ccc(OCCO)cc2)[C@@H](C)CCO)cc1  0.388%
27. Cc1ccc(NC(=O)COc2ccccc2C)c([N+](=O)[O-])c1  0.544%
28. COC(=O)c1ccc(NC(=O)CSc2nc(-c3ccccc3)c(-c3ccccc3)[nH]2)cc1  0.633%
29. C[C@@H]1CN([C@H](C)CO)C(=O)c2cc(NC(=O)Nc3ccc4c(c3)OCO4)ccc2O[C@H]1CN(C)Cc1ccc(-c2ccccc2)cc1  0.655%
30. COc1ccc(-c2nnc(SCC(=O)O)n2-c2ccccc2)cc1OC  0.684%
31. C[C@H](CO)N1C[C@H](C)[C@@H](CN(C)C(=O)C2CCCCC2)OCc2cnnn2CCCC1=O  0.882%
32. O=[N+]([O-])c1cccc(NC(=S)Nc2nn(Cc3ccc(Cl)cc3Cl)cc2Cl)c1  1%
33. CN1C(=O)C(O)(CC(=O)c2ccco2)c2cc([N+](=O)[O-])ccc21 (stereo not given)  1.09%
34. CCC(O)c1ccc2c(=O)c(-c3ccccc3F)coc2c1 (stereo not given)  1.14%
35. COc1ccc(Cl)cc1N(CC(=O)Nc1ccc(Br)c(Cl)c1)S(C)(=O)=O  1.17%
36. CN(CC(=O)Nc1ccccc1C#N)S(=O)(=O)c1ccc2ccccc2c1  1.4%
37. COc1ccc(C)cc1S(=O)(=O)N1CCCC(C(=O)Nc2ccccc2C(F)(F)F)C1 (stereo not given)  1.43%
38. CCn1c(SCC(=O)Nc2cc(Cl)ccc2OC)nnc1-c1ccc(Br)cc1  1.48%
39. Nc1cc(N)nc(SCC(=O)c2ccc(Br)cc2)n1  1.93%
40. CCOC(=O)c1c(NC(=O)Cn2nc([N+](=O)[O-])c(Br)c2C)sc2c1CCCC2  2.08%
41. CCCC(O)C#Cc1cnc2c(c1)C(=O)N([C@H](C)CO)C[C@H](C)[C@H](CN(C)S(=O)(=O)c1ccc(C#N)cc1)O2 (stereo not given in full)  2.14%
42. COC(=O)c1ccccc1NC(=O)CSc1n[nH]c(-c2ccncc2)n1  2.87%
43. O=C(c1ccc(NCc2cccnc2)c([N+](=O)[O-])c1)N1CCCCC1  2.99%
44. C[C@H](CO)N1C[C@H](C)[C@@H](CN(C)S(=O)(=O)c2ccc(F)cc2)OCc2cnnn2CCCC1=O  3.05%
45. C[C@H](CO)N1C[C@H](C)[C@H](CN(C)S(C)(=O)=O)Oc2ncc(C#CCN(C)C)cc2C1=O  3.31%
46. COC(=O)c1ccc(NC(=O)CSc2nc(-c3ccccc3)cc(=O)[nH]2)cc1  4.41%
47. CC(C)N1C(=O)[C@@]2(Cc3ccccc31)c1ccccc1C(=O)N(C1CCCCC1)[C@H]2c1ccc(CO)cc1  4.98%
48. C[C@H](CO)N1C[C@H](C)[C@H](CN(C)S(=O)(=O)c2ccc(Cl)cc2)Oc2ccc(NC(=O)C3CCCCC3)cc2C1=O  5.34%
49. Cc1cc(C)c2oc(-c3cccc(NC(=O)COc4ccc(Br)cc4)c3C)nc2c1  5.61%

With `Nc1ccc2c3c(cccc13)C(=O)NC2=O` the inhibition was 28.5% (active).

— PubChem BioAssay AID2322 (Broad Institute, 2010)
